Screening data: PubChem BioAssay, several laboratories
Shown are actives, neighbours in structure and some others; about 2.4% of the full set was active somewhere.
m5-HT2A agonist – mouse HTR2A agonism via beta-arrestin recruitment | activation, % at 7.6 µM | CHO-K1 mHTR2A beta-arrestin complementation, luminescence; percent of 30 µM serotonin response | P35363 | 0.66% of 360,000 active;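 active = activation above a run cutoff, the mean activation of all tested compounds plus 3 SD, cut at about 14% in these data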;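 note: 0% = plate median of compound wells and 100% = 30 µM serotonin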
NOD2 RIPK2 PPI – inhibitors of human NOD2-RIPK2 interaction; 0.38% of 360,000 active; O43353; inhibition, % at 4.98 µM; AID 624267; CHO BLA complementation NOD2-RIPK2, CCF4 ratio; in the data active = inhibition above about 21%;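 note: 0% = vehicle only and 100% = reference blocker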
TLR4-MyD88 BLA – blocks binding of human TLR4 to MyD88; O00206+Q99836; HeLa CL3-4 TLR4/MyD88 BLA complementation, FRET ratio; inhibition, % at 8.4 µM; 0.18% of 200,000 active; AID 861; in the data active = inhibition above about 25%;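 note: 0% = vehicle and 100% = reference inhibitor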
ABHD5 PLIN5 PPI – ABHD5-PLIN5 protein interaction inhibition. Q00G26+Q8WTS1. Split G. princeps luciferase complementation, luminescence, 4 h. inhibition, % at 4 µM. 0.78% of 360,000 active;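 active = inhibition above the mean inhibition across every tested compound plus 3 SD, cut at about 22% in these data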;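 note: 0% = DMSO only wells and the 100% control is not disclosed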
Target sequence (Q00G26 whole entry, looked up): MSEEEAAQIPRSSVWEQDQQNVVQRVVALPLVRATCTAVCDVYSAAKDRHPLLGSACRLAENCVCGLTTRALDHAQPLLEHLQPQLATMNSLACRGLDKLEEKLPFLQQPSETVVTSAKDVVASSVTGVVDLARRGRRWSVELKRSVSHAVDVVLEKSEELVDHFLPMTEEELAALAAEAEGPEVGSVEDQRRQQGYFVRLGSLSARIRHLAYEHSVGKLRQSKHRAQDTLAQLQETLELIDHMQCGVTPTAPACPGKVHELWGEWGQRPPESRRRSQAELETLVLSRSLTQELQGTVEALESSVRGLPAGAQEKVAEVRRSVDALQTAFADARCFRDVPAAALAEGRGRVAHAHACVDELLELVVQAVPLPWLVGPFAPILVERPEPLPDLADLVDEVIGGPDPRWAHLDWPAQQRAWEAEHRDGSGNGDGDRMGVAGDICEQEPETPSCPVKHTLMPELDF
Target sequence (Q8WTS1 whole entry, looked up): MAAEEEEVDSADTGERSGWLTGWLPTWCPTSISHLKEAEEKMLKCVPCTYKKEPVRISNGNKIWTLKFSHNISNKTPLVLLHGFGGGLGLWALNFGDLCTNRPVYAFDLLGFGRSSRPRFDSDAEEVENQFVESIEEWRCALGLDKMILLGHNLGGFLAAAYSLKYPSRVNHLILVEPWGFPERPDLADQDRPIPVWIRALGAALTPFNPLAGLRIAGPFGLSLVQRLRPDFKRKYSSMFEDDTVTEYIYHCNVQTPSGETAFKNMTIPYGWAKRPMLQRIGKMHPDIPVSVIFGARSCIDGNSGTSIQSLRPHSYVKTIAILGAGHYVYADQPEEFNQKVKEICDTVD
CRFBP-R2 block – blocks CRF-induced signaling of the CRF-BP/CRF-R2 complex; HEK293 CRF-R2/CRF-BP, CRF-induced calcium fluorescence; inhibition, % at 11.8 µM; 0.59% of 350,000 active;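 active = inhibition of the ligand-induced calcium signal above about 50% at the single tested concentration, limit read from the data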
TLR9-MyD88 inh – TLR9-MyD88 interaction inhibition; Q9NR96+Q99836; 0.21% of 340,000 active; inhibition, % at 4.98 µM; CHO BLA complementation TLR9-MyD88, CCF4 FRET ratio;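 active = inhibition above the mean over all tested compounds plus 3 SD, cut at about 21% in these data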;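 note: 0% = DMSO only wells and 100% = clavulanate BLA inhibitor control wells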
OPRM1 ag – OPRM1 agonism in mouse HTR2A counterscreen | shares compounds with m5-HT2A agonist | U2OS OPRM1 beta-arrestin PathHunter, luminescence; DMSO 0%, DAMGO 9.3 µM 100% | activation, % at 9.3 µM | 5.3% of 2,300 active;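 active = mean activation above the mean of DMSO-only wells plus 3 SD, cut at about 0.5% in these data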
HTR2A ag conf – confirmation of mouse HTR2A serotonin receptor agonists; 19% of 2,300 active; shares compounds with m5-HT2A agonist; CHO-K1 PathHunter beta-arrestin recruitment, luminescence; DMSO 0%, 30 µM serotonin 100%; AID 624381; activation, % at 7.6 µM;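 active = mean activation across triplicates above the hit threshold derived in the original primary screen, cut at about 15% in these data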
The depositor's hits bear a star; / = not tested or not shown.

SMILES	m5-HT2A agonist	NOD2 RIPK2 PPI	TLR4-MyD88 BLA	ABHD5 PLIN5 PPI	CRFBP-R2 block	TLR9-MyD88 inh	OPRM1 ag	HTR2A ag conf
COC(=O)C1(C(=O)OC)C/C=C\CN(S(=O)(=O)c2ccccc2[N+](=O)[O-])CC1	1	2	/	-7	/	/	/	/
Cc1cccc(-c2ccc(O)cc2CN2CCN(c3ncc(Cc4ccccc4)cn3)CC2)c1	-4	-22	/	-14	/	/	/	/
OC(c1cc(F)cc(Cl)c1)c1ncc(-c2ccc3ccccc3c2)[nH]1 (stereo not given)	1	10	/	-14	/	/	/	/
Cc1ccc(-n2nc3c(=O)n(CCCC(=O)NCCN4CCN(C)CC4)nc(C)c3c2C)cc1	21*	2	/	7	5	-3	0	1
COc1cc(C(=O)N2CCC(N3CCCCCC3)CC2)cc(OC)c1OC	15*	-9	0	1	-17	-14	0	7
Cc1cc(C)c(OCC(=O)NCC2COc3ccccc3O2)c(C)c1 (stereo not given)	24*	-1	/	-5	-3	3	0	17*
O=C(COC(=O)/C=C/c1ccc(C(F)(F)F)cc1)NCC1CCCCC1	25*	-10	/	6	-9	-7	-1	-5
Brc1ccccc1-c1nnc(CSc2nncn2-c2ccccc2)o1	3	-11	-15	-4	40	-7	/	/
O=C(O)Cn1cc(/C=C/[N+](=O)[O-])c2ccccc21	-2	-8	-4	15	11	-7	/	/
CCCCNC(=O)C1(C)CCCCN1C(=O)c1cc(-c2ccccc2)cs1 (stereo not given)	-2	-5	/	-2	/	/	/	/
CN(C(=O)Cn1nc(C(=O)O)c2ccccc2c1=O)C1(C#N)CCCCC1	19*	0	/	8	0	-3	0	9
Cc1cccc(C)c1OCC(O)CN1CCN(c2ccccc2)CC1 (stereo not given)	15*	-6	-10	3	-6	-6	0	61*
CC[C@]12c3[nH]c4ccccc4c3CCN1C(=O)C(CC(=O)NCc1cccc(C(F)(F)F)c1)C[C@@H]2C(=O)N1CCN(C(=O)c2ccco2)CC1 (stereo not given in full)	22*	1	/	8	20	-2	0	4
Cc1ccc(S(=O)(=O)Nc2cccc3ncccc23)cc1	-1	-11	/	1	6	-3	/	/
CC(C)C[C@H]1CN(CCCC[C@@H]2CNC(=O)C(=O)N2Cc2ccccc2)C(=O)C(=O)N1Cc1ccccc1	-2	-10	/	-2	/	/	/	/
CN(C)C(=O)CCc1ccc2c3c([nH]c2c1)[C@]1(C)[C@@H](C(=O)N2CCOCC2)C[C@H](CC(=O)NCc2cccc(C(F)(F)F)c2)C(=O)N1CC3	15*	2	/	-5	2	-10	-1	-5
OCC[C@H]1C[C@@H](O)[C@H](O)[C@@]2(Cc3ccccc3CO2)O1	15*	8	/	0	6	-3	-1	0
O=C(CSc1nc(=O)n2ccccc2n1)Nc1cccc2ccccc12	4	-14	/	9	1	5	/	/
O=C1C=C(O)c2cccc(O)c2C1=O	-2	2	/	-22	-6	2	/	/
CC(C)Cn1c(N)c(C(=O)CSc2n[nH]c(N)n2)c(=O)n(C)c1=O	25*	3	/	-19	-5	11	-1	-3
COC(=O)CNc1n[nH]c(=S)[nH]c1=O	17*	0	8	10	19	-8	-1	-2
CCCNC(=O)NS(=O)(=O)c1ccc(Cl)cc1	-1	-5	-20	1	-19	-5	/	/
COC(=O)[C@@]12C[C@@H](CC(=O)N3CCCCC3)C(=O)N(Cc3ccco3)C1=CCC(C)(C)C2	9	-3	/	6	/	/	/	/
COc1ccccc1CCC(=O)OCC(=O)c1c(N)n(CC(C)C)c(=O)n(C)c1=O	5	5	/	1	8	-4	/	/
Cc1ccc(NC(=O)CO/N=C(\N)c2nonc2N)cc1	-2	-1	2	-2	-4	-12	/	/
SMILES	m5-HT2A agonist	NOD2 RIPK2 PPI	TLR4-MyD88 BLA	ABHD5 PLIN5 PPI	CRFBP-R2 block	TLR9-MyD88 inh	OPRM1 ag	HTR2A ag conf
Cc1ccc(-c2nnc(-c3ccc4c(c3)OCO4)o2)cc1	6	-16	0	-2	-1	0	/	/
CC(C)(C)c1ccc(C(=O)NCCN2CCOCC2)cc1	-4	6	/	5	-9	-5	/	/
COCCCN1C(=O)C(CC(=O)NC2CC2)CC(C(=O)N2CCOCC2)=C1C (stereo not given)	7	-8	/	-13	/	/	/	/
COC(=O)[C@]12CCCCC=C1N(Cc1ccc3c(c1)OCO3)C(=O)[C@H](CC(=O)NCCCCc1ccccc1)C2	-1	-6	/	2	/	/	/	/
CCOC(=O)CCC(=O)Nc1ccc(S(=O)(=O)Nc2cc(OC)nc(OC)n2)cc1	22*	-6	/	-2	7	-4	-1	-4
COC(=O)c1cc(C(=O)Nc2cc(C)on2)cc([N+](=O)[O-])c1	-1	2	/	1	-16	-1	/	/
C=CCN1CCc2cc(O)c(O)cc2C(c2ccccc2)C1 (stereo not given)	29*	-9	/	2	18	8	-1	86*
O=C(NCCN1CCOCC1)c1ccc(Cl)c(Cl)c1	-6	-2	/	-6	22	-2	/	/
Cc1ccc(C)c(N2CCN(C(=O)Cn3c(=O)oc4cc(S(=O)(=O)N5CCCC5)ccc43)CC2)c1	29*	4	/	-2	7	-6	0	-2
N#Cc1ccccc1Cn1c(=O)n(CCCC(=O)NCc2ccc3c(c2)OCO3)c(=O)c2ccccc21	15*	5	-11	0	9	-6	0	-2
CCCn1c(N2CCN(Cc3ccc(Cl)cc3)CC2)nc2ccccc21	22*	9	-2	4	4	-11	0	13
O=C(c1ccc2snnc2c1)N1CCN(c2ccccc2)CC1	2	-8	-14	8	-2	-3	/	/
CCOC(=O)CN1CCS(=O)(=O)CC1	16*	1	-2	1	12	0	0	2
COc1cc(CNC2CCCC2)cc(Cl)c1OCc1ccc(F)cc1	18*	-3	5	8	-56	-3	0.8*	4
O=C(NCCCN1CCN(c2ccccc2F)CC1)C1CC(=O)N(C2CCCC2)C1 (stereo not given)	17*	-9	-9	-6	0	-1	-1	39*
